{"source": "PubChem BioAssay (NCATS)", "note": "Where “and” joins values, the source holds several entries; their conditions need not be identical. Identical values can stand only once. Inconclusive results are not listed. A call without a number means that no potency is given here. Calls of active or inactive are those of the source. Calls follow the shape of the dose curve; as a rule, active = well fitted curve in the direction sought with a large enough effect; inconclusive = small, poorly fitted or top-dose-only effect, or another doubt; inactive = no such curve, though single readings can be large; an effect the other way counts as inactive or inconclusive. Potency is read from the fitted curve at half-maximal effect.", "data": [{"molecular_target": "N-terminal Xaa-Pro-Lys N-methyltransferase 1 (Homo sapiens) (UniProt Q9BV86)", "sequence (Q9BV86 whole entry, looked up)": "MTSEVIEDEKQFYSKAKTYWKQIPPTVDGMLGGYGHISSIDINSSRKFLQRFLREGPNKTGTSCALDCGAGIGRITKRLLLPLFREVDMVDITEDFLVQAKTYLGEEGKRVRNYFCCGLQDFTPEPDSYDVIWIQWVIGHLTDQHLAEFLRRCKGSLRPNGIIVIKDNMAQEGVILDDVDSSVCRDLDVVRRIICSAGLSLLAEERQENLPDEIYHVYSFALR", "assay": "qHTS Assay for Inhibitors of N-terminal methyltransferase 1 (NTMT1): LOPAC validation of the NTMT1 SAHH-coupled ThioGlo3 Assay (AID 1347143);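 also: SAH from peptide methylation measured as thiol fluorescence via SAHH coupling and ThioGlo3; nearly all actives have a fitted effect of over 70% in size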", "details": "recombinant NTMT1, SAHH-coupled ThioGlo3 fluorescence; series mostly up to 114 µM", "procedure,_shortened": "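NTMT1 125nM + cpds (various conc.), 1 min RT; add SAM 100uM/SAHH 10uM/ThioGlo3 15uM (addition mix). SAHH-coupled thiol detection, Ex340/Em450, t0 and 30 min RT; signal normalized to background. LOPAC 1280-cpd pilot.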", "values": [{"smiles": "Oc1ccc(-c2nc(-c3ccc(F)cc3)c(-c3ccncc3)[nH]2)cc1", "Potency": "79.4 µM (active)"}, {"smiles": "CCN(CC)C(=S)SSC(=S)N(CC)CC", "Potency": "4.47 µM (active)"}, {"smiles": "O=C1c2c(O)cc(O)cc2OC(c2ccc(O)c(O)c2)C1O", "note": "(stereo not drawn)", "Potency": "25.1 µM (active)"}, {"smiles": "Nc1nc(OCc2ccccc2)c2[nH]cnc2n1", "Potency": "inactive"}, {"smiles": "CC1(C)C(=O)N(CCN2CCC(C(=O)c3ccc(F)cc3)CC2)c2ccccc21", "Potency": "inactive"}]}, {"molecular_target": "Furin (Homo sapiens) (UniProt P09958)", "sequence (P09958 whole entry, looked up)": "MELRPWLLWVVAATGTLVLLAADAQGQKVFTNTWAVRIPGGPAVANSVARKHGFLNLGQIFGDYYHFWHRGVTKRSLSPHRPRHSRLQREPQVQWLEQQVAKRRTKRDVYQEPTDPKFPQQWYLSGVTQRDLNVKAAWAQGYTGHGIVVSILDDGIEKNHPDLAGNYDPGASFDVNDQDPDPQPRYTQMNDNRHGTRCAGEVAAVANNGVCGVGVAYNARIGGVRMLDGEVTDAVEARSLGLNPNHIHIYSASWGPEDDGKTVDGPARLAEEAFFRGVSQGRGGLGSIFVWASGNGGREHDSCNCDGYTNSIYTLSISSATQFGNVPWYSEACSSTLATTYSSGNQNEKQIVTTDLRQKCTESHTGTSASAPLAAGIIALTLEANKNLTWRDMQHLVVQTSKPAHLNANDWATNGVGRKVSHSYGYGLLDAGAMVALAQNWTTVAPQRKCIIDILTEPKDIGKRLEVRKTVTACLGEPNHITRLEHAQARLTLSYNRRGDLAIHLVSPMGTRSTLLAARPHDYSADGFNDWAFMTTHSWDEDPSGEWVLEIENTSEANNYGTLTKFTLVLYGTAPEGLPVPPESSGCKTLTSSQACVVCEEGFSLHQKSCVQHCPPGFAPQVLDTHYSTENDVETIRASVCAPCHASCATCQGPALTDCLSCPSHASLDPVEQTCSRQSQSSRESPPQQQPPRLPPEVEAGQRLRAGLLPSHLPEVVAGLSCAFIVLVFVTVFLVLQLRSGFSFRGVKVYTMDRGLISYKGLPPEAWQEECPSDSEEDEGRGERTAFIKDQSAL", "assay": "Furin counterscreen qHTS for Zika virus inhibitors (AID 1347149); also: nearly all actives have a fitted effect of over 70% in size", "details": "furin enzymatic counterscreen, fluorogenic substrate; series mostly up to 57.5 µM", "procedure,_shortened": "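Counterscreen measures cleavage of 2 microM BOC-RVRR-AMC, below its ~15 microM Km, by 5 nM full-length human furin at pH 7.0 after a 15-min compound preincubation. Inhibition derives from the 15-min fluorescence increase at 37C.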", "values": [{"smiles": "CC(C)C[C@H](NC(=O)[C@H](Cc1ccccc1)NC(=O)c1cnccn1)B(O)O", "Potency": "inactive"}, {"smiles": "C=C(c1ccc(C(=O)O)cc1)c1cc2c(cc1C)C(C)(C)CCC2(C)C", "Potency": "inactive"}, {"smiles": "CN(C)c1ccc(O)c2c1C[C@H]1C[C@H]3[C@H](N(C)C)C(=O)C(C(N)=O)=C(O)[C@@]3(O)C(=O)C1=C2O", "Potency": "inactive"}, {"smiles": "Cc1nc(Nc2ncc(C(=O)Nc3c(C)cccc3Cl)s2)cc(N2CCN(CCO)CC2)n1", "Potency": "50.1 µM (active)"}]}, {"tested_on": "Zika virus NS2B-NS3 protease (unlinked)", "assay": "Optimization of GU AMC qHTS for Zika virus inhibitors: Unlinked NS2B-NS3 protease assay (AID 1347151); also: nearly all actives have a fitted effect of over 80% in size", "details": "recombinant ZIKV NS2B-NS3 protease, fluorogenic AMC substrate; series mostly up to 52.5 µM", "procedure,_shortened": "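Fluorescence gain (340/450 nm) over 15 min at room temperature, ~20% conversion, gave percent inhibition fitted to a 4-parameter Hill equation; enzyme was unlinked NS2B-NS3 (25 nM final), pH 8.0 Tris buffer.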", "values": [{"smiles": "c1cnc2cc3c(cc2n1)C1CNCC3C1", "Potency": "inactive"}, {"smiles": "CC(C)C[C@H](NC(=O)[C@H](Cc1ccccc1)NC(=O)c1cnccn1)B(O)O", "Potency": "inactive"}, {"smiles": "O=C(CCc1ccc(O)cc1)c1c(O)cc(O)cc1O", "Potency": "inactive"}, {"smiles": "CCN(CC)C(=S)SSC(=S)N(CC)CC", "Potency": "inactive"}, {"smiles": "O=C1c2c(O)cc(O)cc2OC(c2ccc(O)c(O)c2)C1O", "note": "(stereo not drawn)", "Potency": "inactive"}, {"smiles": "Nc1nc(OCc2ccccc2)c2[nH]cnc2n1", "Potency": "inactive"}, {"smiles": "CCN(CC)CCOc1ccc(Nc2ncc3cc(-c4c(Cl)cccc4Cl)c(=O)n(C)c3n2)cc1", "Potency": "inactive"}, {"smiles": "Cc1nc(Nc2ncc(C(=O)Nc3c(C)cccc3Cl)s2)cc(N2CCN(CCO)CC2)n1", "Potency": "398 µM (active)"}, {"smiles": "CC1(C)C(=O)N(CCN2CCC(C(=O)c3ccc(F)cc3)CC2)c2ccccc21", "Potency": "inactive"}]}, {"tested_on": "Zika virus NS2B-NS3 protease (linked construct)", "assay": "Confirmatory screen NINDS AMC qHTS for Zika virus inhibitors (AID 1347152); also: nearly all actives have a fitted effect of over 70% in size", "details": "Purified linked NS2B-NS3, AMC substrate fluorescence; series mostly up to 56.6 µM", "procedure,_shortened": "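IC50s from 4-parameter Hill fits of percent inhibition, based on AMC fluorescence gain (340/450 nm) over 15 min with 10 microM Bz-Nle-KRR-AMC. Enzyme: 1 nM linked NS2B-NS3 in Tris-HCl pH 8.0; 15-min compound preincubation.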", "values": [{"smiles": "Oc1ccc(-c2nc(-c3ccc(F)cc3)c(-c3ccncc3)[nH]2)cc1", "Potency": "inactive"}, {"smiles": "C=C(c1ccc(C(=O)O)cc1)c1cc2c(cc1C)C(C)(C)CCC2(C)C", "Potency": "19.2 µM (active)"}, {"smiles": "CN(C)c1ccc(O)c2c1C[C@H]1C[C@H]3[C@H](N(C)C)C(=O)C(C(N)=O)=C(O)[C@@]3(O)C(=O)C1=C2O", "Potency": "inactive"}]}, {"tested_on": "Zika virus NS2B-NS3 protease (unlinked complex)", "assay": "Confirmatory screen GU AMC qHTS for Zika virus inhibitors (AID 1347153); also: nearly all actives have a fitted effect of over 70% in size;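 as to potency: enzyme at 25 nM with substrate at 10 µM below its Km of 18.3 µM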", "details": "Recombinant NS2B-NS3 protease, AMC substrate fluorescence; series mostly up to 57.1 µM", "procedure,_shortened": "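Fluorescence change (ex 340/em 450 nm) over 15 min, ~20% substrate conversion, normalized to no-inhibitor and no-enzyme controls, then Hill-fitted. Unlinked protease at 25 nM; AMC peptide 10 µM.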", "values": [{"smiles": "Oc1ccc(-c2nc(-c3ccc(F)cc3)c(-c3ccncc3)[nH]2)cc1", "Potency": "inactive"}, {"smiles": "C=C(c1ccc(C(=O)O)cc1)c1cc2c(cc1C)C(C)(C)CCC2(C)C", "Potency": "19.2 µM (active) and 21.5 µM (active)"}, {"smiles": "CN(C)c1ccc(O)c2c1C[C@H]1C[C@H]3[C@H](N(C)C)C(=O)C(C(N)=O)=C(O)[C@@]3(O)C(=O)C1=C2O", "Potency": "inactive"}]}, {"tested_on": "Zika virus NS2B-NS3 protease", "assay": "Primary screen GU AMC qHTS for Zika virus inhibitors (AID 1347154); also: nearly all actives have a fitted effect of over 70% in size", "details": "Zika NS2B-NS3 unlinked protease, AMC fluorogenic substrate; series mostly up to 54.1 µM", "procedure,_shortened": "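Fluorogenic AMC-substrate cleavage by noncovalent NS2B-NS3 protease complex (25 nM, pH 8.0 Tris buffer with Tween 20) followed for 15 minutes at room temperature (~20% conversion). Percent inhibition from ex340/em450 signal change, fitted by 4-parameter Hill equation.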", "values": [{"smiles": "Nc1nc(Cl)nc2c1ncn2[C@H]1C[C@H](O)[C@@H](CO)O1", "Potency": "inactive"}, {"smiles": "CC(S)C(=O)NCC(=O)O", "note": "(stereo not drawn)", "Potency": "inactive"}, {"smiles": "COc1cc(C(C)=O)ccc1OCCCN1CCC(c2noc3cc(F)ccc23)CC1", "Potency": "inactive"}, {"smiles": "C[C@]12CCC(=O)C=C1CC[C@@H]1[C@H]2[C@@H](O)C[C@@]2(C)[C@H]1CC[C@]2(O)C(=O)CO", "Potency": "inactive"}, {"smiles": "CC(C)C[C@H](NC(=O)[C@H](Cc1ccccc1)NC(=O)c1cnccn1)B(O)O", "Potency": "inactive"}, {"smiles": "Oc1ccc(-c2nc(-c3ccc(F)cc3)c(-c3ccncc3)[nH]2)cc1", "Potency": "inactive"}, {"smiles": "CCCOc1ccc2nc(NC(=O)OC)[nH]c2c1", "Potency": "inactive"}, {"smiles": "CCN(CC)C(=S)SSC(=S)N(CC)CC", "Potency": "inactive"}, {"smiles": "Cc1c(C(=O)NN2CCCCC2)nn(-c2ccc(Cl)cc2Cl)c1-c1ccc(Cl)cc1", "Potency": "inactive"}, {"smiles": "CCCCc1ccc2nc(NC(=O)OC)[nH]c2c1", "Potency": "inactive"}, {"smiles": "CCN(CCO)CCCC(C)Nc1ccnc2cc(Cl)ccc12", "note": "(stereo not drawn)", "Potency": "inactive"}, {"smiles": "C=C(c1ccc(C(=O)O)cc1)c1cc2c(cc1C)C(C)(C)CCC2(C)C", "Potency": "9.61 µM (active) and 14.4 µM (active)"}, {"smiles": "Cc1cc(C2CCCCC2)n(O)c(=O)c1", "Potency": "inactive"}, {"smiles": "CN(C)c1ccc2nc3ccc(=[N+](C)C)cc-3sc2c1", "Potency": "inactive"}, {"smiles": "Nc1nc(OCc2ccccc2)c2[nH]cnc2n1", "Potency": "inactive"}, {"smiles": "CCN(CC)CCOc1ccc(Nc2ncc3cc(-c4c(Cl)cccc4Cl)c(=O)n(C)c3n2)cc1", "Potency": "inactive"}, {"smiles": "Cc1nc(Nc2ncc(C(=O)Nc3c(C)cccc3Cl)s2)cc(N2CCN(CCO)CC2)n1", "Potency": "inactive"}, {"smiles": "CCOc1cc(CC(=O)N[C@@H](CC(C)C)c2ccccc2N2CCCCC2)ccc1C(=O)O", "Potency": "inactive"}, {"smiles": "CC1(C)C(=O)N(CCN2CCC(C(=O)c3ccc(F)cc3)CC2)c2ccccc21", "Potency": "inactive"}]}]}
